SNCA viab count – counter-screen for SNCA expression inhibitors: cell viability | 150,000 tested, 0.12% active | Potency, µM (top dose mostly 57.1 µM), inactives show top-dose activity change, negative = cytotoxicity, usual class: cytotoxic | HEK-293-SNCA-luc viability, GF-AFC fluorescence, 24 h;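 further: potency means the concentration at half of the fitted maximal effect; 0% = DMSO-treated cells and -100% = medium-only wells without cells; nearly all actives have a fitted effect of over 30% in size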
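Cytotoxicity counterscreen: after 24 h compound treatment of genome-edited SNCA-luciferase HEK-293 cells, live-cell protease substrate GF-AFC read by fluorescence after 30 min; activity scaled between DMSO (0%) and medium-only (-100%), curves Hill-fitted.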
IP6K1 inhibitor – blocks human inositol hexakisphosphate kinase 1; Q92551; IP6K1 kinase, ADP-Glo luminescence, 2 h; hits give low values; activity change, % (series mostly up to about 58 µM); 140,000 tested, 0.81% active; in the data active means activity change below about -25%; further: on the % scale 0 is the no-effect control and ±100 the full control effect
Target sequence (Q92551 whole entry, looked up): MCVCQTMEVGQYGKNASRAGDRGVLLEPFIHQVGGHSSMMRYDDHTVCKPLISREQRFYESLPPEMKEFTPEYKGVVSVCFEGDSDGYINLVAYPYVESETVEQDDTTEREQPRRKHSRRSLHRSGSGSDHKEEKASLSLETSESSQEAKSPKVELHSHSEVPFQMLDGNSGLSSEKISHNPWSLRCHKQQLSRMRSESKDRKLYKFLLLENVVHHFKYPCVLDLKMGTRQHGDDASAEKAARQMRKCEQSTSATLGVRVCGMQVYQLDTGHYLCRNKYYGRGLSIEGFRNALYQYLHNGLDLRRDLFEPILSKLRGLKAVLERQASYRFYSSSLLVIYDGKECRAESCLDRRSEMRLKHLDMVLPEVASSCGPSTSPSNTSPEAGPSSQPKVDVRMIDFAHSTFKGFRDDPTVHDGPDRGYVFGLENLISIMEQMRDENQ
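ADP-Glo luminescence measures ADP made by human IP6K1 during a 2 h RT reaction with ATP/IP6 (mix at 1.3 mM/130 uM); top library doses 57.5 and 19.1 uM final.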
SNCA expr inhib – SNCA gene expression inhibition; AID 1671194; Potency, µM (top dose mostly 57.2 µM), without a hit: top-dose activity change, negative = inhibition, actives largely listed as inhibitors; HEK-293 SNCA-luciferase knock-in, luminescence, 24 h; 140,000 tested, 0.17% active;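 further: potency means the concentration at half of the fitted maximal effect; plate controls were DMSO cells for no effect and cell-free wells for full effect; nearly all actives have a fitted effect of over 45% in size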
KDM5B inhibitor – inhibitors of human KDM5B histone demethylase | KDM5B demethylase, FDH-coupled NADH fluorescence (FDH is formaldehyde dehydrogenase) | Potency, µM (titrated, usually from 57.7 µM), most hits filed as inhibitors | 220,000 tested, 2.6% active; further: potency means the concentration at half of the fitted maximal effect; 0% is about no effect; nearly all actives have a fitted effect of over 70% in size
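Measured: NADH fluorescence change, 30 min, RT. System: KDM5BΔAP 200 nM final, H3K4me3 peptide, α-KG, Fe(II), ascorbate, NAD⁺ plus FDH, pH 7.5 HEPES. Compounds: titrated, 10 min pre-incubation with enzyme.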
The depositor's hits bear a star; i = inactive; ? = inconclusive; · = not tested or not shown; [ ] = dose if it differs, or a comment. Sampled rows, rich in hits. Any-hit rate of the full collection: about 2.9%. Unless noted, the call rests on the fitted dose curve; in most records, active means well fitted curve in the direction sought with a large enough effect; inconclusive means small, poorly fitted or top-dose-only effect, or another doubt; inactive means no such curve, though single readings can be large; an effect the other way counts as inactive or inconclusive.

SMILES | SNCA viab count | IP6K1 inhibitor | SNCA expr inhib | KDM5B inhibitor
Cc1cc(-c2nc(-c3c(C)noc3C)cc3c2cc(C)n3CCN(C)C)ccn1 | -4%[87.6 µM] | -7 | 20%[87.6 µM] | 35µM*
O=C(Cc1c[nH]c2ncc(-c3ccccc3)cc12)Nc1ccc(Cl)cc1 | -11%[87.6 µM] | -11 | -15%[87.6 µM] | i
Cc1ccc(NC(=O)CSc2ccc(N3CCC(C(=O)N4CCCCC4)CC3)nn2)cc1C | · | · | · | i
CN(C)C(=O)C1CCCN(c2nc3ncccc3o2)C1 (centres undefined) | 11%[87.6 µM] | 0 | -1%[87.6 µM] | 25µM*
C=CCNC(=O)c1cnn2c1CN(C(=O)c1cccnc1)CC2 | 2% | 4 | 5% | i
Cc1nnc2ccc(N3CCC(NC(=O)c4ccccc4F)C3)nn12 (centres undefined) | · | 8 | · | ·
COc1cccc(CC2(CO)CCCN(c3ccc(-c4nccn4C)nn3)C2)c1 (centres undefined) | ? | 5 | -13% | 20µM*
Cn1c2c(c3ccccc31)CN(C(=O)Nc1ccccc1)CC2 | 9% | -5 | 17% | 22µM*
O=C(Nc1cccn2nc(C3CCC3)nc12)c1ccc(F)cc1F | -1% | 2 | 0% | 32µM*
CCOc1ccc(S(=O)(=O)Nc2ccc(-c3ccc(N4CCC(C)CC4)nn3)cc2)cc1 | · | · | · | i
CNC(=O)[C@@H]1CN(C(=O)c2cc3ccc(OC)cc3[nH]2)C[C@H]1C1CCN(C)CC1 | 10%[12.5 µM] | 17 | 19% | 20µM*
CN(C)C[C@@H]1CN(c2ncccn2)C[C@H]1NC(=O)c1c(F)cccc1F | -2% | 5 | -17% | 32µM*
C[C@@H]1C(=O)O[C@H]2[C@H]1CC[C@@]1(C)Cc3sc(Nc4ccc(C(=O)O)cc4)nc3[C@@H](C)[C@H]21 | 1%[87.6 µM] | 15 | -19%[87.6 µM] | 35µM*
COC(=O)CC1Oc2ccc(Cl)cc2-n2cc(-c3ccccc3)nc21 (centres undefined) | 4% | 26 | 1% | ?
CSc1ccc(Cl)c(C(=O)NCc2ccc(-n3cccn3)cc2)c1 | · | · | · | i
COc1ccc(C(=O)NC2CCN(c3ccc4nnc(C5CC5)n4n3)CC2)cc1 | · | 13 | · | ·
COc1ccc(C2CC(=O)C3=C(C2)OC(N)=C(C#N)C3c2cccc(Br)c2)cc1 (centres undefined) | · | · | · | i
COc1ccc(Cc2nc3nccc(-c4cccnc4)n3n2)cc1 | 10% | -11 | 35% | i
Cc1cn2nc(C(=O)Nc3ccc(F)cc3C)cc2c(N2CCSCC2)n1 | ? | 0 | 28% | 25µM*
COCCN1CCC2(C1)CN(C)c1ccc(C(=O)Nc3ccccc3)cc12 (centres undefined) | -2%[87.6 µM] | -5 | 10µM* | 25µM*
O=S(=O)(c1ccccc1)N1CCN(c2ccc3nnc(-c4ccccc4)n3n2)CC1 | · | 3 | · | ·
Cc1ncc(CO)c(CN2CCCC3(Cc4ccccc4CNC3=O)C2)c1O (centres undefined) | 3% | 8 | 13% | 79µM*
O=C(NCc1ccc(C(=O)N2CCCC2)cc1)C1CCCCC1 | · | · | · | i
O=C(NCc1ccc2c(c1)OCO2)C1CCCN(Cc2cccc(-c3ccc(F)cc3F)c2)C1 (centres undefined) | 5% | -8 | 3% | ·
CCCN1CCN(CCNC(=O)c2cn3ccnc(-c4ccc(OC)cc4)c3n2)CC1 | -3% | 20 | 9% | 20µM*
SMILES | SNCA viab count | IP6K1 inhibitor | SNCA expr inhib | KDM5B inhibitor
Cn1ccc2c(C(=O)NCc3cccnc3)nc(-c3cccc(O)c3)cc21 | -21%[87.6 µM] | 8 | 26%[87.6 µM] | 40µM*
CC(C)C[C@@H]1N[C@H](C(=O)N2CCCC2)Cc2c[nH]c3cccc1c23 | -19%[87.6 µM] | -4 | -7%[87.6 µM] | ?
O=C(NCc1cccnc1)c1nc(-c2ccc(Cl)cc2Cl)c2cnccn12 | -12% | -14 | -11% | ?
NC(=O)C1CCN(c2cc(-c3noc([C@@H]4CCCN4Cc4ccc(Cl)cc4)n3)ccn2)CC1 | -9% | 7 | 11% | 32µM*
CCOC(=O)C1CCN(C(=O)c2cn3ccnc(-c4ccc(OC)cc4)c3n2)CC1 | 5% | 22 | 2% | 25µM*
O=C1c2cnc(-c3cc4ccccc4o3)nc2OCCN1CC1CC1 | -4%[87.6 µM] | -8 | ? | i
O=C(c1ccc(CNc2nccc(-c3cccnc3)n2)cc1)N1CCCCC1 | -13% | 25 | -15% | 28µM*
Cn1ncc2c(C(=O)N3CCC(Cc4ccccc4)CC3)cc(-c3ccccc3C(F)(F)F)nc21 | · | 6 | · | ·
COc1ccc(-c2nccn3cc(C(=O)NCc4ccc(OC)c(OC)c4)nc23)cc1 | -15% | 22 | ? | ?
O=C(NC1CCN(c2nc3ncccc3o2)CC1)c1cccc(Cl)c1 | ? | 11 | 1% | 28µM*
CC(C)NC(=O)C1CCCN(c2nc3ncccc3o2)C1 (centres undefined) | 15%[87.6 µM] | -2 | 41%[87.6 µM] | 20µM*
COc1ccc(CNC(=O)CCc2cn(Cc3cc(C)ccc3C)c3ccccc23)cc1OC | 5% | 32 | ? | i
Cc1nn2c(c1-c1ccccc1OCc1ccccc1)N(Cc1ccc(C(=O)O)s1)CCC2 | ? | 21 | 11µM* | ?
CN(C)c1cccc(-c2cnc(Nc3cncnc3)c3c2CCO3)c1 | -9%[87.6 µM] | -18 | 43%[87.6 µM] | i
COc1cc(F)cc(-c2cnc3[nH]cc(CC(=O)N4CCOCC4)c3c2)c1 | ? | -9 | -12%[87.6 µM] | 35µM*
COc1ccc(-c2nc(-c3ccccc3)nc3c2CN(C(=O)N(C)C)CC3)cc1 | -11% | 3 | 14% | ?
CCC(=O)NC[C@H]1Cn2c(-c3ccc4c(c3)OCO4)cnc2CO1 | 7%[87.6 µM] | -1 | -2%[87.6 µM] | ?
COc1ccc(-c2cc3c(cn2)CN(CCc2ccccc2)CCN3)cc1OC | ? | -2 | 88%[87.6 µM] | 35µM*
CC(C)CNC(=O)c1ccc2c(c1)NC(C)(COc1ccc3[nH]ccc3c1)CO2 (centres undefined) | -10%[87.6 µM] | -4 | -25%[87.6 µM] | 32µM*
CCCOc1cccc(-c2cc3c(cc2OC)C(CO)CC(C)(C)CO3)c1 (centres undefined) | · | -8 | · | ·
Cc1ccc(C(=O)N2CCCN(c3cc(-c4ccc(Cl)cc4)[nH]n3)CC2)s1 | -11% | 5 | 3% | i
Cc1ccccc1-c1ccc2c(n1)CN(Cc1ccccc1)C(=O)CO2 | 6%[87.6 µM] | -10 | -14%[87.6 µM] | i
O=C(c1ccccc1)N1CCCn2cc(-c3ccc4c(c3)OCO4)nc21 | ? | -6 | 77% | ?
CC1(C(=O)NCc2cccc(Cl)c2)CCc2cnc(N3CCOCC3)nc21 (centres undefined) | -10%[87.6 µM] | 3 | -28%[87.6 µM] | 35µM*
NC(=O)C1CCCN(Cc2ccc(-c3cnc4c(OCc5ccccc5)nccn34)cc2)C1 (centres undefined) | -7% | 0 | 103% | 28µM*
CN(Cc1cccnc1)C(=O)CCC[C@H]1NC[C@@H]2C[C@H]1CN(Cc1ccccc1)C2 | 0% | -1 | -13% | ?
COc1ccc(-n2nc(C)c([C@@H]3C=C[C@@H](NC(=O)NCc4ccccc4)C3)c2C)cc1 | ? | -5 | -69%[87.6 µM] | i

High-throughput results deposited in PubChem BioAssay by National Center for Advancing Translational Sciences (NCATS).
